We go through seven molecules from PubChem BioAssay (NCI).

Some test systems named below: HCT-15 colon; HT29 colon; SNB-75 CNS; SNB-19 CNS; U251 CNS; PC-3 prostate; SK-MEL-5 melanoma; UACC-62 melanoma; LOX IMVI melanoma; SK-MEL-28 melanoma; SK-MEL-2 melanoma; EKVX NSCLC; SN12C renal; UO-31 renal; TK-10 renal; ACHN renal; CAKI-1 renal; A498 renal; CCRF-CEM leukemia; MOLT-4 leukemia.
What all share (assay): NCI-60 one-dose screen, 48 h (100 = growth as untreated, 0 = no growth, -100 = all killed)
What all share (conditions): 10 µM unless noted

Molecules are shown by their SMILES. This is part of a sample that, as a whole, favours compounds with a hit. Of some 83,000 tested, about 20% had one in any assay.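 Results are percent growth after 48 hours of single-concentration exposure. 100 means growth as in untreated cells, lower positive values show inhibition; negative values down to -100 show cell death.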 A number with no mark means an inactive call. Calls of active or inactive are those of the source. Rule for the calls: active = growth percent below 10; inactive = the rest.

Take `C=C1C(=O)O[C@H]2[C@H]1CC/C(COC(=O)NCCOCCOCC(=O)Nc1ccc(OC)c(C(N)=O)c1O)=C\CC[C@@]1(C)O[C@@H]21`: the growth in the assay with HCT-15 colon is 85.4%; with HT29 colon, 37.2%; in the assay with SNB-75 CNS, 80.1%; in the assay on SNB-19 CNS, 77.8%; with U251 CNS, 70.5%; in the assay with PC-3 prostate, 51.4%. Besides, the growth is 84.9% in the assay on SK-MEL-5 melanoma; 44.4% in the assay with UACC-62 melanoma; 57.2% with LOX IMVI melanoma; 47.1% in the assay with SK-MEL-28 melanoma; 72.5% in the assay on SK-MEL-2 melanoma; 84.1% in the assay on EKVX NSCLC. Moreover, the growth was 66% in the assay on SN12C renal; 74.9% in the assay with UO-31 renal; 45.5% in the assay with TK-10 renal; 40.8% with ACHN renal; 82% in the assay with CAKI-1 renal; 92.5% in the assay with A498 renal. In addition, the values for the growth with CCRF-CEM leukemia and with MOLT-4 leukemia were -4.37% (active) and 17%, respectively.

Consider `CCc1cccc2c1S/C(=C/c1ccc(OC)cc1)C2=O`, for which the growth in the assay on HCT-15 colon was 28.1%; with HT29 colon, 84.5%; with SNB-75 CNS, 26.6%; with SNB-19 CNS, 45.2%; with U251 CNS, 41.7%; in the assay on PC-3 prostate it was 33.9%. Besides, the growth with SK-MEL-5 melanoma was 57.2%; in the assay with UACC-62 melanoma, 31.2%; with LOX IMVI melanoma, 40.3%; with SK-MEL-28 melanoma it was 59.3%; in the assay with SK-MEL-2 melanoma, 51%; in the assay on EKVX NSCLC, 93.9%. Besides, the growth is 49.4% in the assay with SN12C renal; 52.9% in the assay on UO-31 renal; 127% with TK-10 renal; 54.1% in the assay on ACHN renal; 6.96% (active) in the assay with CAKI-1 renal; 104% with A498 renal. Further, the growth in the assay with CCRF-CEM leukemia was 35.7%; in the assay with MOLT-4 leukemia, 34.5%.

Turning to `NS(=O)(=O)c1ccc(-n2nc(C(=O)N/N=C\c3ccc(F)cc3)cc2-c2ccc(Br)cc2)cc1`, the growth is 54.3% in the assay on HCT-15 colon; 66.4% in the assay with HT29 colon; 37.4% in the assay with SNB-75 CNS; 83% in the assay on SNB-19 CNS; 89% with U251 CNS; 72.2% in the assay with PC-3 prostate. The growth in the assay with SK-MEL-5 melanoma is 87.2%; in the assay with UACC-62 melanoma, 64.4%; in the assay with LOX IMVI melanoma, 74.9%; with SK-MEL-28 melanoma it was 77.8%; in the assay on SK-MEL-2 melanoma, 80%; in the assay with EKVX NSCLC, 72.7%. The growth in the assay on SN12C renal was 92.7%; in the assay with UO-31 renal it was 75%; in the assay with TK-10 renal, 121%; in the assay with ACHN renal, 88.2%; with CAKI-1 renal, 41.8%; in the assay with A498 renal, 31.9%. For the same molecule, the figures for the growth in the assay on CCRF-CEM leukemia and in the assay on MOLT-4 leukemia were 74.8% and 80.4%, respectively.

As for `O=C(Nc1ccc(OS(=O)(=O)c2ccc(F)cc2)cc1)c1ccc(Cl)cc1`, the growth with HCT-15 colon is 89.9%; in the assay with HT29 colon, 80.1%; with SNB-75 CNS, 114%; in the assay with SNB-19 CNS, 99.4%; in the assay with U251 CNS, 100%; with PC-3 prostate it was 91.8%. Also, the growth in the assay on SK-MEL-5 melanoma is 90.8%; with UACC-62 melanoma, 96%; in the assay on LOX IMVI melanoma, 98.7%; in the assay with SK-MEL-28 melanoma it was 107%; in the assay with SK-MEL-2 melanoma, 90.6%; in the assay on EKVX NSCLC, 101%. The growth in the assay with SN12C renal is 95.7%; with UO-31 renal, 92.5%; in the assay on TK-10 renal, 95.6%; with ACHN renal it was 103%; in the assay with CAKI-1 renal, 105%; with A498 renal it was 82.9%. Also, the growth in the assay on CCRF-CEM leukemia is 98.7%; in the assay with MOLT-4 leukemia, 89.1%.

As to `CCc1cccc2c3c(sc12)C(c1ccc(Cl)cc1)C(C#N)=C(N)O3` (stereo not given), the growth in the assay on HCT-15 colon is 13.8%; in the assay on HT29 colon, 6.86% (active); in the assay with SNB-75 CNS it was -10.2% (active); with SNB-19 CNS, 27.1%; with U251 CNS, 24.7%; in the assay on PC-3 prostate it was 7.23% (active). Moreover, the growth is 29% with SK-MEL-5 melanoma; 22.1% in the assay with UACC-62 melanoma; 26.6% in the assay with LOX IMVI melanoma; 63.4% with SK-MEL-28 melanoma; 40.2% in the assay with SK-MEL-2 melanoma; 48.2% in the assay with EKVX NSCLC. Also, the growth with SN12C renal was 38.3%; with UO-31 renal, 38.2%; in the assay on TK-10 renal it was 69%; in the assay on ACHN renal it was 33.7%; with CAKI-1 renal it was 3.05% (active); with A498 renal it was 10.8%. Moreover, the growth in the assay on CCRF-CEM leukemia was 5.24% (active); in the assay with MOLT-4 leukemia, 12.2%.

For the molecule `Nc1nc(-c2cccc3ccccc23)cc2ccccc12`, the growth with HCT-15 colon is 3.98% (active); with HT29 colon it was 1.11% (active); with SNB-75 CNS, 7.16% (active); with SNB-19 CNS, 12%; in the assay with U251 CNS, 16.3%; in the assay with PC-3 prostate, 20.5%. Further, the growth in the assay with SK-MEL-5 melanoma was 11%; in the assay with UACC-62 melanoma it was 23.5%; with LOX IMVI melanoma, 20.9%; in the assay with SK-MEL-28 melanoma it was 48.2%; with SK-MEL-2 melanoma, 27.7%; in the assay with EKVX NSCLC it was 46%. Besides, the growth in the assay with SN12C renal was 35.8%; in the assay on UO-31 renal, 19.6%; in the assay on TK-10 renal, 55.8%; with ACHN renal, 36.6%; with CAKI-1 renal, 15.6%; in the assay with A498 renal, -19.8% (active). The growth with CCRF-CEM leukemia was 29%; with MOLT-4 leukemia, -3.33% (active).

For `NC[C@@H]1O[C@H](O[C@@H]2[C@@H](CO)OC(O[C@@H]3[C@@H](O)[C@H](N)C[C@H](N)[C@H]3OC3O[C@H](CN)[C@@H](O)[C@H](O)[C@H]3N)[C@@H]2O)[C@H](N)[C@@H](O)[C@@H]1O` (stereo not given in full), the growth with HCT-15 colon was 103%; in the assay on HT29 colon, 109%; in the assay on SNB-75 CNS, 106%; with SNB-19 CNS it was 115%; in the assay with U251 CNS it was 102%; with PC-3 prostate, 111%. Also, the growth in the assay on SK-MEL-5 melanoma is 106%; in the assay with UACC-62 melanoma it was 118%; in the assay on LOX IMVI melanoma it was 101%; with SK-MEL-28 melanoma, 111%; with SK-MEL-2 melanoma it was 125%; in the assay on EKVX NSCLC, 98.4%. The growth in the assay with SN12C renal is 117%; in the assay on UO-31 renal it was 109%; in the assay on TK-10 renal, 120%; with ACHN renal, 105%; in the assay with CAKI-1 renal, 99.5%; in the assay on A498 renal, 108%. In addition, the growth in the assay on CCRF-CEM leukemia was 97.5%; in the assay on MOLT-4 leukemia it was 112%.
